The supplement of paper PMC4709259
Structures can show the parent of a compound that is named as a salt. ± gives the standard deviation.

Key:
Jurkat [1] = assay: mean cell size (FSC-A) relative to DMSO control (fraction of control); higher = larger cells; settings: 48 h
Outline: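 Jurkat cells at 600 cells/µl were incubated for 1 h and then treated for 48h with the Enzo Screen-Well FDA Approved Drug Library v2.0 at 25µM, with DMSO at 0.9% (v/v) final. Compounds that reduced counts below 20% of controls were retested in 10-fold dilutions down to 25nM. Cell count and mean cell size, taken as forward scatter area, were measured by flow cytometry relative to solvent-only controls. Each plate carried 6-12 controls, and values are means of 3 biological replicates.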

Jurkat [2] = assay: cell count relative to DMSO control (fraction of control); higher = more cells (less growth inhibition); settings: 48 h

## CN1C(=O)OC(C)(C)C1=O [Trimethadione] (concentration: 25 µM)
Jurkat [1]
  mean cell size: 1.07 ± 0.016
Jurkat [2]
  cell count: 1.02 ± 0.025

## CC[C@@H]1C(=O)OC[C@@H]1Cc1cncn1C [Pilocarpine·HCl] (concentration: 25 µM)
Jurkat [1]
  mean cell size: 0.97 ± 0.049
Jurkat [2]
  cell count: 0.246 ± 0.11

## Cc1cc2c(s1)Nc1ccccc1N=C2N1CCN(C)CC1 [Olanzapine] (concentration: 25 µM)
Jurkat [1]
  mean cell size: 1.02 ± 0.06
Jurkat [2]
  cell count: 0.914 ± 0.1

## CC1=Nc2ccc(Cl)cc2S(=O)(=O)N1 [Diazoxide] (concentration: 25 µM)
Jurkat [1]
  mean cell size: 1.01 ± 0.064
Jurkat [2]
  cell count: 0.916 ± 0.04

## N[C@@H](C(=O)N[C@@H]1C(=O)N2C(C(=O)O)=C(Cl)CS[C@H]12)c1ccccc1 [Cefaclor] (concentration: 25 µM)
Jurkat [1]
  mean cell size: 0.916 ± 0.015
Jurkat [2]
  cell count: 1.03 ± 0.097

## C[C@@H]1[C@H](O)[C@@H](C)/C=C/C=C/C=C/C=C/C=C/C=C/C=C/[C@H](O[C@@H]2O[C@H](C)[C@@H](O)[C@H](N)[C@@H]2O)C[C@@H]2O[C@](O)(C[C@@H](O)C[C@@H](O)[C@H](O)CC[C@@H](O)C[C@@H](O)CC(=O)O[C@H]1C)C[C@H](O)[C@H]2C(=O)O [Amphotericin B] (concentration: 25 µM)
Jurkat [1]
  mean cell size: 1.016 ± 0.0092
Jurkat [2]
  cell count: 0.27 ± 0.024

## CC1COc2c(N3CCN(C)CC3)c(F)cc3c(=O)c(C(=O)O)cn1c23 (stereo not drawn) [Ofloxacin] (concentration: 25 µM)
Jurkat [1]
  mean cell size: 0.928 ± 0.011
Jurkat [2]
  cell count: 0.989 ± 0.073

## CCC(=O)O[C@]1(C(=O)CCl)[C@@H](C)C[C@H]2[C@@H]3C[C@H](F)C4=CC(=O)C=C[C@]4(C)[C@@]3(F)[C@@H](O)C[C@@]21C [Halobetasol Propionate] (concentration: 25 µM)
Jurkat [1]
  mean cell size: 0.971 ± 0.034
Jurkat [2]
  cell count: 0.883 ± 0.12

## CCCC(CCC)C(=O)O [Valproate·Na] (concentration: 25 µM)
Jurkat [1]
  mean cell size: 0.999 ± 0.025
Jurkat [2]
  cell count: 1.01 ± 0.096

## CC(CCc1ccccc1)NCC(O)c1ccc(O)c(C(N)=O)c1 (stereo not drawn) [Labetalol·HCl] (concentration: 25 µM)
Jurkat [1]
  mean cell size: 0.928 ± 0.049
Jurkat [2]
  cell count: 0.821 ± 0.1

## Nc1nc(Cl)nc2c1ncn2[C@@H]1O[C@H](CO)[C@@H](O)[C@@H]1F [Clofarabine] (concentration: 25 nM)
Jurkat [1]
  mean cell size: 1.18 ± 0.048
Jurkat [2]
  cell count: 0.26 ± 0.073

## CC(=O)O[C@]1(C(C)=O)CC[C@H]2[C@@H]3C[C@H](C)C4=CC(=O)CC[C@]4(C)[C@H]3CC[C@@]21C [Medroxyprogesterone Acetate] (concentration: 25 µM)
Jurkat [1]
  mean cell size: 0.956 ± 0.065
Jurkat [2]
  cell count: 0.352 ± 0.042

## O=C1Nc2ccc(Cl)cc2[C@@](C#CC2CC2)(C(F)(F)F)O1 [Efavirenz] (concentration: 25 µM)
Jurkat [1]
  mean cell size: 0.9 ± 0.017
Jurkat [2]
  cell count: 0.628 ± 0.019

## CCN[C@H]1C[C@H](C)S(=O)(=O)c2sc(S(N)(=O)=O)cc21 [Dorzolamide·HCl] (concentration: 25 µM)
Jurkat [1]
  mean cell size: 0.965 ± 0.04
Jurkat [2]
  cell count: 0.675 ± 0.14

## Nc1nc(O)c2ncn(CCC(CO)CO)c2n1 [Penciclovir] (concentration: 25 µM)
Jurkat [1]
  mean cell size: 0.95 ± 0.021
Jurkat [2]
  cell count: 0.993 ± 0.053

## OCCN1C[C@H](O)[C@@H](O)[C@H](O)[C@H]1CO [Miglitol] (concentration: 25 µM)
Jurkat [1]
  mean cell size: 0.994 ± 0.04
Jurkat [2]
  cell count: 0.767 ± 0.14

## CCN(CC)CCOc1ccc(C(=C(Cl)c2ccccc2)c2ccccc2)cc1 [Clomiphene Citrate] (concentration: 25 µM)
Jurkat [1]
  mean cell size: 0.897 ± 0.013
Jurkat [2]
  cell count: 0.793 ± 0.056

## C[C@]12C=CC(=O)C=C1CC[C@@H]1[C@@H]2[C@@H](O)C[C@@]2(C)[C@H]1CC[C@]2(O)C(=O)CO [Prednisolone] (concentration: 25 µM)
Jurkat [1]
  mean cell size: 0.979 ± 0.017
Jurkat [2]
  cell count: 0.836 ± 0.14

## COC(=O)CCc1ccc(OCC(O)CNC(C)C)cc1 (stereo not drawn) [Esmolol] (concentration: 25 µM)
Jurkat [1]
  mean cell size: 0.9278 ± 0.0077
Jurkat [2]
  cell count: 1.08 ± 0.12

## COC(=O)[C@H](c1ccccc1Cl)N1CCc2sccc2C1 [Clopidogrel Hydrogen Sulfate] (concentration: 25 µM)
Jurkat [1]
  mean cell size: 0.981 ± 0.051
Jurkat [2]
  cell count: 0.942 ± 0.095

## CN1C(C(=O)Nc2ccccn2)=C(O)c2ccccc2S1(=O)=O [Piroxicam] (concentration: 25 µM)
Jurkat [1]
  mean cell size: 0.9597 ± 0.0066
Jurkat [2]
  cell count: 0.738 ± 0.07

## CNC(=C[N+](=O)[O-])NCCSCc1csc(CN(C)C)n1 [Nizatidine] (concentration: 25 µM)
Jurkat [1]
  mean cell size: 0.976 ± 0.011
Jurkat [2]
  cell count: 0.809 ± 0.02

## c1cnc2cc3c(cc2n1)[C@@H]1CNC[C@H]3C1 [Varenicline Tartrate] (concentration: 25 µM)
Jurkat [1]
  mean cell size: 1.02 ± 0.038
Jurkat [2]
  cell count: 1.01 ± 0.062

## Cc1nc(-c2ccc(OCC(C)C)c(C#N)c2)sc1C(=O)O [Febuxostat] (concentration: 25 µM)
Jurkat [1]
  mean cell size: 1 ± 0.024
Jurkat [2]
  cell count: 0.592 ± 0.028
